# Source: PubChem BioAssay (several laboratories)
# Ba/F3 V617F tox – reduced viability of JAK2V617F-dependent Ba/F3 cells, primary screen, JAK2V617F inhibitor project, cell-based, Ba/F3 EpoR-JAK2V617F, luminescence. ATP luminescence. inhibition, % at 5.6 µM. hit rate 1.1% among 220,000. AID 1446, 2008;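 active means inhibition above the campaign mean plus 3 SD over all tested compounds, cut at about 24% in these data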;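 further: cytokine-independent growth of Ba/F3 cells driven by EpoR plus mutant JAK2; 0% = DMSO-treated cells and 100% = JAK inhibitor I control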
# KLF5 inh – KLF5 expression inhibitors, primary screen, DLD-1 cells, luminescence | DLD-1 KLF5 promoter-luciferase reporter | inhibition, % at 5 µM | hit rate 0.23% among 290,000;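 active means inhibition above a per-plate limit of that plate's mean compound inhibition plus 3 SD, cut at about 60% in these data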;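 further: 0% = DMSO wells and 100% = LY294002 at 200 µM; higher means less KLF5 promoter-driven luciferase light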
# APP 5UTR inh – inhibitors of APP translation via 5'UTR reporter, primary screen, APP 5'UTR luciferase, SH-SY5Y cells. SH-SY5Y APP 5'UTR-luciferase reporter, luminescence. inhibition, % at 2 µM. hit rate 0.82% among 190,000. AID 1285, 2008;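 active means inhibition above a set limit, derived from the sample mean plus 3 SD, cut at about 45% in these data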
# IEC-6 tox-1 – cytotoxicity in IEC-6 intestinal epithelial cells, primary screen, cytotoxicity control for KLF5 inhibitor project, cell-based, luminescence. IEC-6 cytotoxicity, luminescence viability. inhibition, % at 5 µM. hit rate 0.78% among 290,000. AID 1825, 2009; in the data active means inhibition above about 22%;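 further: 0% = plate median of test compound wells and 100% = cytotoxic reference compound wells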
# BaF3 tox – parental Ba/F3 cell viability inhibition, counter-screen for JAK2V617F inhibitor project, murine pro-B, CellTiter-Glo luminescence. CellTiter-Glo ATP luminescence. inhibition, % at 5.6 µM. hit rate 1.1% among 220,000;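 active means inhibition above a per-campaign cutoff, the mean inhibition of all tested compounds plus 3 SD, cut at about 27% in these data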;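 further: 0% = DMSO wells and 100% = JAK Inhibitor I control wells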
# KLF5 inh confirm – KLF5 expression inhibitors, confirmation, DLD-1 cells, luminescence | DLD-1 KLF5 promoter firefly luciferase reporter | inhibition, % at 4 µM | shares compounds with KLF5 inh | hit rate 79% among 610;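 active means inhibition above a set limit taken from the earlier primary screen, cut at about 63% in these data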;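 further: 0% = DMSO wells and 100% = LY294002 at 200 µM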
# IEC-6 tox-2 – cytotoxicity in rat IEC-6 cells, cytotoxicity control for KLF5 inhibitor project, cell-based, luminescence, triplicate | shares compounds with KLF5 inh | inhibition, % at 4 µM | hit rate 56% among 610 | IEC-6 rat intestinal cells, viability luminescence; in the data active means inhibition above about 23%;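 further: cells exposed to compounds for 48 hours before viability read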
# An asterisk follows results filed as active; nt = no result shown. Rows were chosen to be rich in hits. Some 1.9% of all compounds tested hit in one or more screens of this group.
SMILES,Ba/F3 V617F tox,KLF5 inh,APP 5UTR inh,IEC-6 tox-1,BaF3 tox,KLF5 inh confirm,IEC-6 tox-2
COc1ccc(/C=N\NC(=O)c2c(C)nc3ccc(Br)cn23)cc1,73.4*,64.7*,89.2*,47.0*,72.0*,75.3*,52.5*
CC(C)(C)c1ccc(/C=N/Nc2ccc(C(=O)O)cc2)cc1,6.1,66.0*,-55.3,24.2*,0.8,94.4*,34.0*
N/C(=N\OC(=O)c1ccc2ccccc2c1)c1ccccn1,2.9,86.3*,-158.2,3.4,8.5,-17.3,2.9
Cc1ccc(/C=N/NC(=O)c2cccc(NC(=O)c3ccccc3Cl)c2)o1,nt,-14.1,nt,4.2,nt,nt,nt
COc1cc(C(=O)Nc2sc3c(c2C(=O)O)CCC(C)C3)cc(OC)c1OC (stereo not given),nt,73.8*,nt,-5.7,nt,20.4,5.2
O=C(c1ccccc1)c1cc([N+](=O)[O-])ccc1N1CCOCC1,71.3*,73.6*,92.0*,80.5*,74.2*,72.4*,57.7*
COCCn1c(C)cc(C2=NNC(=Nc3ccccc3F)SC2)c1C,-3.4,88.6*,52.4*,9.3,3.6,-4.5,-6.6
CCCCCCCC[n+]1cccc2c3ccccc3ccc21,99.9*,81.9*,19.6,44.7*,85.0*,92.7*,43.4*
COc1ccc2[nH]c(C(=O)N/N=C/c3ccc(O)cc3O)cc2c1,nt,83.7*,nt,18.5,nt,83.0*,32.5*
CCOc1ccccc1/C=N/NC(=O)c1c(C)nc2ccc(Br)cn12,nt,-18.9,nt,12.0,nt,nt,nt
Cc1ccc(-c2nc(-c3ccccn3)no2)cc1Cl,3.9,69.8*,-158.7,10.7,3.0,89.0*,10.6
Cc1ccc(NC(=O)c2ccc3c(c2)OCCO3)cc1C,nt,28.7,nt,8.9,nt,nt,nt
Cc1ccc(-c2nc(-c3ccccn3)no2)cc1,23.2,88.2*,39.2,16.2,20.6,99.6*,41.6*
O=C(CN1C(=O)CSc2ncccc21)Nc1ccccc1F,nt,-5.6,nt,6.0,nt,nt,nt
Cc1ccc2nc(N(CCCN(C)C)C(=O)c3ccco3)sc2c1,4.6,-49.2,-28.1,2.5,7.9,nt,nt
CC1(C)COCN1S(=O)(=O)c1ccc(C(=O)Nc2nnc(-c3ccc(Cl)s3)o2)cc1,-4.2,-20.5,44.5,5.8,2.5,nt,nt
CC1=NN(c2nc3ccccc3[nH]2)C(=O)C1Cc1ccccc1 (stereo not given),97.1*,62.7*,nt,-15.8,80.6*,80.8*,12.4
CCOC(=O)c1cc(=O)[nH]c2ccccc12,0.1,-35.9,15.7,3.3,5.6,nt,nt
CC1(C(=O)OCC(=O)c2c[nH]c3ccccc23)CC1(Cl)Cl (stereo not given),1.8,-141.1,-144.6,-2.3,6.3,nt,nt
COc1ccc(NC(=O)CCCN2C(=O)C3CC=CCC3C2=O)cc1 (stereo not given),nt,-30.0,nt,-4.4,nt,nt,nt
COc1ccccc1NC(=O)c1cnc(Nc2ccccc2OC)c2ccccc12,85.4*,71.9*,93.8*,68.9*,82.7*,71.3*,47.3*
O=C(Nc1ccc(N2CCCCC2)cc1)c1ccccn1,21.9,103.9*,41.0,18.8,18.7,100.3*,11.9
O=C(Nc1ccccc1)c1nccn1Cc1ccc(F)cc1,4.3,-17.9,-62.3,-4.3,4.9,nt,nt
COc1cccc(NC(=O)Nc2cccc(C(=O)O)c2)c1,-1.9,75.5*,51.1*,-4.0,0.8,65.0*,-2.4
O=C(CN1C(=O)c2ccccc2S1(=O)=O)c1ccccc1Cl,nt,69.8*,nt,0.1,nt,46.4,-2.3
SMILES,Ba/F3 V617F tox,KLF5 inh,APP 5UTR inh,IEC-6 tox-1,BaF3 tox,KLF5 inh confirm,IEC-6 tox-2
O=[N+]([O-])c1ccc(O)c(/C=N/Nc2ccc(Cl)nn2)c1,-0.3,67.0*,6.6,-8.8,8.9,76.2*,37.9*
Cc1[nH]c(=O)[nH]c(=O)c1S(=O)(=O)Nc1ccc(F)c([N+](=O)[O-])c1,nt,-12.4,nt,0.6,nt,nt,nt
COc1cc(C(=O)N/N=C/c2cc([N+](=O)[O-])cs2)cc(OC)c1OC,80.8*,78.7*,95.1*,78.4*,77.2*,75.5*,58.8*
CC(=O)Nc1ccc(S(=O)(=O)N(C)CC(=O)OCC(=O)N2CCCCCC2)cc1,nt,15.6,nt,5.4,nt,nt,nt
COc1ccc(C(=O)Cn2cc[n+](C)c2)cc1,nt,-49.1,nt,-5.1,nt,nt,nt
O=C(Nc1ccccc1O)/C(=C\c1ccccc1)NC(=O)c1ccccc1,0.4,-38.3,16.6,-0.4,9.7,nt,nt
O=C(NCCCN1CCOCC1)c1cccnc1,-5.3,-4.1,9.8,-0.8,1.0,nt,nt
O=C(Nc1nnc(-c2ccc(F)cc2)o1)c1cccc([N+](=O)[O-])c1,0.7,71.8*,-20.2,98.4*,10.2,27.0,17.2
CCn1c(SCC(=O)N2CCc3ccccc3C2)nc2c1c(=O)n(C)c(=O)n2C,-3.0,-24.9,4.0,-11.9,4.8,nt,nt
CCOC(=O)C(C)Sc1nc(=O)n2cccc(C)c2n1 (stereo not given),5.1,-21.6,-2.0,-5.8,7.4,nt,nt
Cc1cc(C(=O)Nc2ccc(Cl)cc2)c(C)n1-c1ccccc1,-2.6,74.0*,nt,4.3,-1.4,87.3*,-11.8
Cc1ccc(-n2nnc(-c3nccs3)n2)cc1,0.6,62.6*,-117.9,5.2,1.7,64.0*,14.2
Cc1cccc(C)c1NC(=O)C(C)Sc1n[nH]c(-c2ccncc2)n1 (stereo not given),nt,-7.5,nt,-6.0,nt,nt,nt
COc1ccc2nc(-c3ccc(Cl)cc3)cc(C(=O)O)c2c1,1.3,-15.9,nt,-0.2,-0.8,nt,nt
Cc1ccc(N(C(=O)c2snc(C(N)=O)c2N)C(C(=O)NC2CCCC2)c2ccc(C)o2)cc1 (stereo not given),nt,9.5,nt,-9.1,nt,nt,nt
O=C(Nc1nnc(SCc2ccc(F)cc2)s1)c1cccnc1Cl,-1.8,19.1,5.8,-7.1,2.3,nt,nt
Cc1c(C)c2ccc(OCC(=O)Nc3ccccn3)c(C)c2oc1=O,nt,91.3*,nt,10.0,nt,40.3,12.1
CN(C(=O)COC(=O)/C=C/c1cccc([N+](=O)[O-])c1)C1CCS(=O)(=O)C1 (stereo not given),-2.6,83.2*,nt,-5.0,0.0,97.4*,-3.4
CCCc1ccc(C(=O)O/N=C(\N)c2ccccn2)cc1,nt,101.5*,nt,7.7,nt,97.3*,4.1
CCOc1ccccc1NC(=O)C1(S(=O)(=O)c2ccc(Cl)cc2)CC1,nt,-2.2,nt,-4.4,nt,nt,nt
CCc1ccc(S(=O)(=O)Nc2c(C)n(C)n(-c3ccccc3)c2=O)cc1,nt,-2.6,nt,-1.2,nt,nt,nt
O=C(O)c1ccc(-c2ccc(-c3ccccc3)cc2)s1,nt,90.4*,nt,10.4,nt,92.3*,4.2
CCc1ccc(C(=O)Nc2nc3ccccc3[nH]2)cc1,nt,84.3*,nt,13.9,nt,71.9*,6.5
CCC(C)[C@H](NC(=O)[C@H](Cc1ccccc1)n1c(=O)[nH]c2ccccc2c1=O)C(=O)NCC1CCC(C(=O)O)CC1 (stereo not given in full),nt,-17.3,nt,-1.8,nt,nt,nt
CC(C)Oc1ccc(C(=O)Nc2nc3ccccc3[nH]2)cc1,nt,87.0*,nt,13.8,nt,77.5*,5.5
